{"source": "PubChem BioAssay (Tox21)", "note": "Results filed as inconclusive are left out. A number with no mark means an inactive call. Calls of active or inactive are those of the source. Unless noted, calls follow the shape of the dose curve; as a rule, active = well fitted curve in the direction sought with a large enough effect in the repeat runs; inconclusive = weak or mixed curves; inactive = no such curve, though single readings can be large; an effect the other way counts as inactive or inconclusive. % is scaled to controls: 0 for no effect and ±100 for the full control effect."}
{"biological_target": "Estrogen receptor (Homo sapiens) (UniProt P03372)", "sequence (P03372 whole entry, looked up)": "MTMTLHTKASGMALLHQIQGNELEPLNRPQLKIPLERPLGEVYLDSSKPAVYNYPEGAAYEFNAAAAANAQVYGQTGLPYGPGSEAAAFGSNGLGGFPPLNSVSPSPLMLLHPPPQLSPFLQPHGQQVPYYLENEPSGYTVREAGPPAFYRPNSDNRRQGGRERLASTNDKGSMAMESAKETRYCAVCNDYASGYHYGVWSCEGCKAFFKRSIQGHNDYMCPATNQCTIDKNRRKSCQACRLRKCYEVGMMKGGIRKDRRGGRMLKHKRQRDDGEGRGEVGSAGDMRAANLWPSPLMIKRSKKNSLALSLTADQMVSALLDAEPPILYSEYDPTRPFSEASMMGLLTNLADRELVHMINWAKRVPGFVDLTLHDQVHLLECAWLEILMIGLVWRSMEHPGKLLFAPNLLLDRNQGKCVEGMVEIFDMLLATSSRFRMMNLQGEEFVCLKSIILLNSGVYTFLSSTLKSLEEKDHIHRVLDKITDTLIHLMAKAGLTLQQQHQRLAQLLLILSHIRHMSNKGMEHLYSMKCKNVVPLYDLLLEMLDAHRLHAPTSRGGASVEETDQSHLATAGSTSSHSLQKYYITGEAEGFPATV", "assay": "qHTS assay to identify small molecule antagonists of the estrogen receptor alpha (ER-alpha) signaling pathway using the BG1 cell line in the presence of 0.1 nM 17-beta-estradiol (AID 1259244); also: nearly all actives have a fitted effect of over 50% in size", "conditions": "VM7Luc4E2 (BG1) ERE-luciferase, antagonist mode, 0.1 nM E2, 22 h; series mostly up to 92.4 µM; activity change, negative = inhibition: at the top concentration", "outline": "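Estradiol at 0.1 nM (final) stimulates the endogenous ER-alpha of VM7Luc4E2 cells carrying an ERE-driven luciferase; compounds are co-incubated 22 h at 37C and luciferase output quantified by luminescence.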"}
{"smiles": "O=C(O)CCC(=O)O", "Potency": "inactive"}
{"smiles": "Oc1ccc(/C=C/c2cc(O)cc(O)c2)cc1", "Potency": "inactive"}
{"smiles": "Cc1ccc(C)c(OCCCC(C)(C)C(=O)O)c1", "Potency": "inactive"}
{"smiles": "O=C(O)c1[nH]n(-c2ccc(S(=O)(=O)O)cc2)c(=O)c1N=Nc1ccc(S(=O)(=O)O)cc1", "Potency": "inactive"}
{"smiles": "NC(=O)c1cnccn1", "Potency": "inactive"}
{"smiles": "Cc1ccccc1C(OCCN(C)C)c1ccccc1", "note": "(centres undefined)", "Potency": "inactive"}
{"smiles": "CC(C)(Oc1ccc(C2CC2(Cl)Cl)cc1)C(=O)O", "note": "(centres undefined)", "Potency": "inactive"}
{"smiles": "CCCC(CCC)C(=O)O", "Potency": "inactive"}
{"smiles": "O=C(O)CS", "Potency": "inactive"}
{"smiles": "O=c1ccc2ccccc2o1", "Potency": "inactive"}
{"smiles": "CCCNC(=O)NS(=O)(=O)c1ccc(Cl)cc1", "Potency": "inactive"}
{"smiles": "O=c1cc[nH]c(=S)[nH]1", "Potency": "inactive"}
{"smiles": "NC(=O)c1ccccc1O", "Potency": "inactive"}
{"smiles": "Cn1cc[nH]c1=S", "Potency": "inactive"}
{"smiles": "Cn1c(=O)c2[nH]cnc2n(C)c1=O", "Potency": "inactive"}
{"smiles": "Cc1cc(=O)[nH]c(=S)[nH]1", "Potency": "inactive"}
{"smiles": "COc1ccc2[nH]cc(CCNC(C)=O)c2c1", "Potency": "inactive"}
{"smiles": "Nc1ccn([C@H]2CC[C@@H](CO)O2)c(=O)n1", "Potency": "inactive"}
{"smiles": "Cc1ccc(S(=O)(=O)NC(=O)NN2CCCCCC2)cc1", "Potency": "inactive"}
{"smiles": "CC(=O)NS(=O)(=O)c1ccc(N)cc1", "Potency": "inactive"}
{"smiles": "CC(O)CO", "note": "(centres undefined)", "Potency": "inactive"}
{"smiles": "CCCC(O)C(CC)CO", "note": "(centres undefined)", "Potency": "inactive"}
{"smiles": "CC(=O)Nc1nnc(S(N)(=O)=O)s1", "Potency": "inactive"}
{"test_system": "not listed separately", "assay": "qHTS assay to identify small molecule phospholipidosis (PLD) inducers (AID 1259344; active = well fitted curve in the direction sought with a large enough effect; an effect the other way counts as inactive or inconclusive)", "conditions": "HepG2 phospholipidosis, LipidTOX Red imaging, 24 h; series mostly up to 38.3 µM; PLD induction: at the top concentration", "outline": "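Quantitative HTS in HepG2: compound plus LipidTOX Red dye for 24 h, paraformaldehyde fixation with Hoechst 33342, widefield high-content imaging; amiodarone as positive and DMSO as negative control.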"}
{"smiles": "O=C(O)CCC(=O)O", "PLD induction": "-0.275%"}
{"smiles": "Oc1ccc(/C=C/c2cc(O)cc(O)c2)cc1", "PLD induction": "-0.676% [at 15.5 µM]"}
{"smiles": "Cc1ccc(C)c(OCCCC(C)(C)C(=O)O)c1", "PLD induction": "-0.284%"}
{"smiles": "O=C(O)c1[nH]n(-c2ccc(S(=O)(=O)O)cc2)c(=O)c1N=Nc1ccc(S(=O)(=O)O)cc1", "PLD induction": "-0.703%"}
{"smiles": "CC(O)CN(CCN(CC(C)O)CC(C)O)CC(C)O", "note": "(centres undefined)", "PLD induction": "-0.533%"}
{"smiles": "CCCCCCCCCCCCCCCC(=O)O", "PLD induction": "-1.14%"}
{"smiles": "NC(=O)c1cnccn1", "PLD induction": "-0.611%"}
{"smiles": "c1ccc2[nH]ccc2c1", "PLD induction": "0.371%"}
{"smiles": "CC(C)(Oc1ccc(C2CC2(Cl)Cl)cc1)C(=O)O", "note": "(centres undefined)", "PLD induction": "-0.927%"}
{"smiles": "CCCC(CCC)C(=O)O", "PLD induction": "-0.543%"}
{"smiles": "COc1c2occc2cc2ccc(=O)oc12", "PLD induction": "0.97%"}
{"smiles": "O=c1ccc2ccccc2o1", "PLD induction": "-2.07%"}
{"smiles": "CCC1(c2ccccc2)C(=O)NCNC1=O", "PLD induction": "-0.768%"}
{"smiles": "CCCNC(=O)NS(=O)(=O)c1ccc(Cl)cc1", "PLD induction": "-0.128%"}
{"smiles": "O=c1cc[nH]c(=S)[nH]1", "PLD induction": "0.0346%"}
{"smiles": "NC(=O)c1ccccc1O", "PLD induction": "-0.0674%"}
{"smiles": "Cn1cc[nH]c1=S", "PLD induction": "-0.677% [at 15.5 µM]"}
{"smiles": "Cn1c(=O)c2[nH]cnc2n(C)c1=O", "PLD induction": "-0.399%"}
{"smiles": "Cc1cc(=O)[nH]c(=S)[nH]1", "PLD induction": "-0.346%"}
{"smiles": "COc1ccc2[nH]cc(CCNC(C)=O)c2c1", "PLD induction": "-0.925%"}
{"smiles": "CC(C)[C@@H]1CC[C@@H](C)C[C@H]1O", "PLD induction": "-2.02%"}
{"smiles": "Nc1ccn([C@H]2CC[C@@H](CO)O2)c(=O)n1", "PLD induction": "-3.95%"}
{"smiles": "CC(=O)OCC(COC(C)=O)OC(C)=O", "PLD induction": "-0.298%"}
{"smiles": "O=C(O)c1cc(N=Nc2ccc(S(=O)(=O)Nc3ccccn3)cc2)ccc1O", "PLD induction": "1.17%"}
{"smiles": "O=C(C1CCCCC1)N1CC(=O)N2CCc3ccccc3C2C1", "note": "(centres undefined)", "PLD induction": "-0.015%"}
{"smiles": "Cc1ccc(S(=O)(=O)NC(=O)NN2CCCCCC2)cc1", "PLD induction": "-0.686%"}
{"smiles": "CC(=O)NS(=O)(=O)c1ccc(N)cc1", "PLD induction": "0.755%"}
{"smiles": "O=C(O)c1cccnc1", "PLD induction": "1.75%"}
{"smiles": "CC(O)CO", "note": "(centres undefined)", "PLD induction": "-1.33%"}
{"smiles": "CCCC(O)C(CC)CO", "note": "(centres undefined)", "PLD induction": "0.173%"}
{"smiles": "CC(=O)Nc1nnc(S(N)(=O)=O)s1", "PLD induction": "-0.345%"}
